Data taken from PubChem BioAssay AID1159580 (chemical genetic matrix, 2015).
The campaign covered roughly 5,500 compounds. About 2,000 (36%) were called active. Another 18% or so got no clear call; they are omitted. Cut-off read from the data, not from the text of the source: active = normalized growth mostly below about 0.91 (no sharp cut-off); inconclusive = no clear call, values can overlap the other calls; inactive = mostly above about 0.92. This is one part of the list.

Experiment: chemical genetic growth profiling, strain panel (AID 1159580);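 note: tested at 20 µM; growth read once vehicle control cultures reached saturation at 30 °C; 1 = growth at the plate median or of vehicle wells; lower values mean less growth of the strain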
Conditions: S. cerevisiae deletion strains, growth OD

Measured: normalized growth

CN(C)CC/C=C1\c2ccccc2COc2ccccc21
inactive: locus YAL013W, strain DEP1, active compounds read low 0.998 | locus YAL040C, strain CLN3, active compounds read low 0.997 | locus YCL061C, strain MRC1 (second series), active compounds read low 0.992 | locus YDR150W, strain NUM1, active compounds read low 1.01 | locus YDR363W, strain ESC2, active compounds read low 0.944 | locus YER002W, strain NOP16, active compounds read low 1.01 | locus YGR078C, strain PAC10, active compounds read low 1.01 | locus YJR075W, strain HOC1, active compounds read low 0.952 | locus YMR263W, strain SAP30, active compounds read low 0.991 | locus YNL128W, strain TEP1, active compounds read low 1.01 | locus YNL153C, strain GIM3, active compounds read low 1.03 | locus YNL175C, strain NOP13, active compounds read low 1.02 | locus YNL197C, strain WHI3, active compounds read low 1 | locus YNL224C, strain SQS1, active compounds read low 1.03 | locus YOR083W, strain WHI5 (second series), active compounds read low 0.997
